This note sets out measurements from PubChem BioAssay.

The source made the active and inactive calls.

Experiment [1] deals with Albumin (Bos taurus) (UniProt P02769). The experiment can be described thus: compounds binding labelled BSA control protein – biochemical, small-molecule microarray, Alexa647 label, 635/667 nm fluorescence, artefact control for SMM control protein annotation, profiling panel (AID 1118).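 Further: score merges 667 nm emission intensity and signal-to-noise per printed compound spot.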 The note with it: BSA-A647 binding, fluorescence 635 nm, higher = more signal.
Sequence of Albumin (Bos taurus) (P02769 whole entry, looked up): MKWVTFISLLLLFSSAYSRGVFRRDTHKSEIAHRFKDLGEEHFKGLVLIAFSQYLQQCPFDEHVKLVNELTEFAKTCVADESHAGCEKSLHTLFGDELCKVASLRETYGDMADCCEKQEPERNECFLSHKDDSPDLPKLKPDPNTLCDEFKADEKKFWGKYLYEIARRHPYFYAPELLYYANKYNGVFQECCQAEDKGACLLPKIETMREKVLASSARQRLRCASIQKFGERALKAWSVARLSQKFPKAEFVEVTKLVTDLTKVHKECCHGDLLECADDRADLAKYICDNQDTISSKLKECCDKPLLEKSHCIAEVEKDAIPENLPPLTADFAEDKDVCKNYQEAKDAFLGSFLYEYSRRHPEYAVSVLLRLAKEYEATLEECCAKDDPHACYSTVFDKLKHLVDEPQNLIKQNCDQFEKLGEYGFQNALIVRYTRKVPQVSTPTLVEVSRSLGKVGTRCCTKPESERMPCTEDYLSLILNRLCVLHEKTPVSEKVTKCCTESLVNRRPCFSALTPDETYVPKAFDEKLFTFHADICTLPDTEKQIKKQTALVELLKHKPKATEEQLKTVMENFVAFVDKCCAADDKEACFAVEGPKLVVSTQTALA
A short description of experiment [2]: probe aXIP binding to arrayed compounds – biochemical, NeuroSMM set, 635/667 nm fluorescence, primary screen (AID 1119).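 Further: probe is the protein aXip251-270 applied at 1 µg/mL to compound-printed slides; binding of probe to printed compounds measured as 667 nm fluorescence plus signal to noise.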 The note with it: small-molecule microarray, higher = more signal, called active from +8 up or from −8 down.
A short description of experiment [3]: probe aNOTCH3 binding on compound microarray – biochemical, small-molecule microarray, 635/667 nm fluorescence, primary screen (AID 1120).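 Further: probe is a biotin-tagged antibody raised against NOTCH3 rather than NOTCH3 protein; score merges spot fluorescence near 667 nm with spot signal to noise.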 The note with it: higher = more signal.
A short description of experiment [4]: probe aNOTCH2 binding on compound microarray – biochemical, small-molecule microarray, 635/667 nm fluorescence, primary screen (AID 1121).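 Further: score merges feature fluorescence read at 667 nm with its signal to noise.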 The note with it: higher = more signal.
Experiment [5] concerns the target Carbonic anhydrase 2 (Homo sapiens) (UniProt P00918). Description: compounds binding carbonic anhydrase 2 – biochemical, small-molecule microarray, Alexa647-labelled CAII, profiling panel (AID 1122). The note with it: CAII-A647 binding fluorescence, higher = more signal.
Experiment [6] in a line: COS7 lysate on small-molecule microarray, probe aHis, 635 nm (AID 1123).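 Further: z-score combines 667nm fluorescence intensity with signal-to-noise per printed compound spot.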 The note with it: COS7 cell lysate, fluorescence, higher = more signal.
A short description of experiment [7]: probe aLAP1 signal on lysate-treated microarray – cell lysate, small-molecule microarray, COS7 lysate, primary screen (AID 1124).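 Further: lysate comes from COS7 cells expressing LAP1 and is applied at 0.3 µg/mL; score merges spot fluorescence near 667 nm with signal-to-noise over triplicate slides.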 The note with it: probe aLAP1, fluorescence, higher = more signal.
Experiment [8] has as its system Sam68 (KHDRBS1). The experiment can be described thus: compounds binding KHDRBS1 protein – biochemical, small-molecule microarray, 635 nm fluorescence, primary screen (AID 1125).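 Further: score merges 667 nm channel intensity with signal to noise over triplicate slides.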 The note with it: higher = more signal.
Experiment [9] has as its system Chordin-like protein 2 (CHRDL2). Description: compounds binding chordin-like 2 – biochemical, small-molecule microarray, 635 nm fluorescence, primary screen (AID 1126).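 Further: printed compound slides probed with Chrdl2 protein at 4 µg/mL for 1 h at 4 C; score merges 667 nm emission intensity with signal to noise over three replicate slides.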 The note with it: fluorescence 635 nm, higher = more signal.
Experiment [10] has as its target Concanavalin-A (Canavalia ensiformis) (UniProt P02866). Description: compounds binding concanavalin A lectin – biochemical, small-molecule microarray, Alexa647 label, 635 nm, artefact control for SMM control protein annotation, primary screen (AID 1127).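 Further: z combines 667 nm emission intensity with signal-to-noise across three replicate slides.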 The note with it: ConA-A647 binding fluorescence, higher = more signal.
Experiment [11] is described as follows: compounds binding Alexa647 anti-His antibody – biochemical, small-molecule microarray, 635 nm fluorescence, artefact control for SMM control protein annotation, primary screen (AID 1128).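 Further: score merges feature fluorescence with signal-to-noise for each printed compound spot.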 The note with it: higher = more signal.
Experiment [12] concerns Human papillomavirus type 1a E7 protein (residues 1-88). The experiment can be described thus: HPV1a E7 small-molecule binders, primary screen, biochemical, small-molecule microarray, residues 1-88, 635 nm (AID 1129). The note with it: small-molecule microarray binding, fluorescence 635 nm; higher = more signal.
The target in experiment [13] is Focal adhesion kinase 1 (Homo sapiens) (UniProt Q05397). Description: PTK2 protein binding on printed compound slides – biochemical, small-molecule microarray, 635/667 nm fluorescence, BSA, DTT, primary screen (AID 1130).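 Further: composite of spot emission at 667 nm and signal to noise over triplicate slides.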 The note with it: 635 nm fluorescence, higher = more signal.
Sequence of Focal adhesion kinase 1 (Homo sapiens) (Q05397 whole entry, looked up): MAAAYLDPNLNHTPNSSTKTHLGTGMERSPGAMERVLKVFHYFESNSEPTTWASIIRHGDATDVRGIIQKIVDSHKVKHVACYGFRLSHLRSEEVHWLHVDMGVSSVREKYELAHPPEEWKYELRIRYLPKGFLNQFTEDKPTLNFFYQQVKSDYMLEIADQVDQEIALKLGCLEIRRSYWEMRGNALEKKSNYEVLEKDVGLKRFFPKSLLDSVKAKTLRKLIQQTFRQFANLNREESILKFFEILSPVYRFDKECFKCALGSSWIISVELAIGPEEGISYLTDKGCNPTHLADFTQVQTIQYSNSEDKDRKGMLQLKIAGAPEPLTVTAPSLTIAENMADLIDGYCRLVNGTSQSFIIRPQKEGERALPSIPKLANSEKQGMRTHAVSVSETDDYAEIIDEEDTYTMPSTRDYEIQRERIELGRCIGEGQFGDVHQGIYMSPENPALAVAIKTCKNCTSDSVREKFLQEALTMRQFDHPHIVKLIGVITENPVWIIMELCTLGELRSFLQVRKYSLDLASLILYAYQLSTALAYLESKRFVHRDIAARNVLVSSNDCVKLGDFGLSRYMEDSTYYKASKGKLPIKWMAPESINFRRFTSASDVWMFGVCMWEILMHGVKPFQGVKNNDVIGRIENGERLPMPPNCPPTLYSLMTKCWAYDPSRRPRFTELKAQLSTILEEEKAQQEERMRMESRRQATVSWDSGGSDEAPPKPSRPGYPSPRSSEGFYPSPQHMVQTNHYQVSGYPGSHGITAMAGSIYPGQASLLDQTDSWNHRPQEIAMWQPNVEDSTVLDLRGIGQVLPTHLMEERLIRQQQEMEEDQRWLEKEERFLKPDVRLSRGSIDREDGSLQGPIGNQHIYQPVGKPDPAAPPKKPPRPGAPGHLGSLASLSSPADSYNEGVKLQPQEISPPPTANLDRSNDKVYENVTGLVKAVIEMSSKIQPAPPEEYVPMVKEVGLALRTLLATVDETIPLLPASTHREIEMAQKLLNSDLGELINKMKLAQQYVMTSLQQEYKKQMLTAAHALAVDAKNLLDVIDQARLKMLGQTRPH
Experiment [14] relates to Fibrinogen (Alexa647-labelled). Description: Alexa647-fibrinogen binding to printed small molecules – biochemical, small-molecule microarray, 635/667 nm fluorescence, artefact control for SMM control-protein annotation, profiling panel (AID 1131).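 Further: z-score merges 667 nm fluorescence with per-spot signal-to-noise over triplicate slides.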 The note with it: fibrinogen-A647 binding fluorescence, higher = more signal.
Experiment [15] has as its target Follistatin (Homo sapiens) (UniProt P19883). Description: FST protein binding to printed compounds – biochemical, small-molecule microarray, 635/667 nm fluorescence, primary screen (AID 1132). The note with it: 635 nm fluorescence, higher = more signal.
Experiment [16] has as its target Fibroblast growth factor 2 (Homo sapiens) (UniProt P09038). The experiment can be described thus: basic fibroblast growth factor binding to printed compounds – biochemical, small-molecule microarray, 635/667 nm fluorescence, primary screen (AID 1133). The note with it: FGF2, fluorescence 635/667, higher = more signal.
Experiment [17] can be described thus: JC-1 mitochondrial potential readout, lung cancer cells – cell-based, A549, JC-1 fluorescence, basal, 24 h, 100 nL, profiling panel (AID 1138).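 Further: A549 lung adenocarcinoma cells under basal conditions with no added stimulus; test concentration not given here.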 The note with it: higher = more signal.
The subject of experiment [18] is Lefty1. Description: Lefty1 protein binding to printed compounds – biochemical, small-molecule microarray, 635/667 nm fluorescence, primary screen (AID 1139). The note with it: fluorescence 635/667, higher = more signal.
The test system of experiment [19] is wheat germ agglutinin (Triticum aestivum), Alexa647-labelled. The experiment can be described thus: Alexa647-WGA lectin binding to printed small molecules – biochemical, small-molecule microarray, 635/667 nm fluorescence, artefact control for SMM control-protein annotation, profiling panel (AID 1140).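 Further: score merges 667 nm feature emission with signal to noise over triplicate slides.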 The note with it: WGA-A647 binding, 635 nm fluorescence, higher = more signal.

Experiment [20] has as its target Luciferin 4-monooxygenase (Photinus pyralis) (UniProt P08659). The experiment can be described thus: inhibition of purified Photinus pyralis luciferase – biochemical, luminescence, purified enzyme, 2006 set, primary screen (AID 1141).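 Further: cell-free assay with purified firefly luciferase at 100 ng per well in PBS; test concentration not given here.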 The note with it: purified firefly luciferase, SteadyGlo luminescence, 30 min; higher = more signal, called active from +8 up or from −8 down.

Sequence of Luciferin 4-monooxygenase (Photinus pyralis) (P08659 whole entry, looked up): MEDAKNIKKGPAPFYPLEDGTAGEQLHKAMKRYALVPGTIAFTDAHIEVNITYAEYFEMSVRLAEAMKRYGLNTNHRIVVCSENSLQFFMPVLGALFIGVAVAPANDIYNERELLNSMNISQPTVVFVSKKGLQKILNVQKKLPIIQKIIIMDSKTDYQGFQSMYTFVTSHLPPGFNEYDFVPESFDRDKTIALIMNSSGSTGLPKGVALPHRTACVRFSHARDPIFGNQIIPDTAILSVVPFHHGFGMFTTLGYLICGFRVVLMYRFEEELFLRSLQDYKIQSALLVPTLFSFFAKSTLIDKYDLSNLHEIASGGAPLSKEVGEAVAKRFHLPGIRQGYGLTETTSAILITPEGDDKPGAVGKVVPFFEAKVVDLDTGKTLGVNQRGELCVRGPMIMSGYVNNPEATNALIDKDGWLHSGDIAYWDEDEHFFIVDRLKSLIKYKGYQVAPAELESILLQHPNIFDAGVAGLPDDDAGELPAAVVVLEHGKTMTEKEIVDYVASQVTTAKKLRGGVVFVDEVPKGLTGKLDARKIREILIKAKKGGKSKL
Sequence of Fibroblast growth factor 2 (Homo sapiens) (P09038 whole entry, looked up): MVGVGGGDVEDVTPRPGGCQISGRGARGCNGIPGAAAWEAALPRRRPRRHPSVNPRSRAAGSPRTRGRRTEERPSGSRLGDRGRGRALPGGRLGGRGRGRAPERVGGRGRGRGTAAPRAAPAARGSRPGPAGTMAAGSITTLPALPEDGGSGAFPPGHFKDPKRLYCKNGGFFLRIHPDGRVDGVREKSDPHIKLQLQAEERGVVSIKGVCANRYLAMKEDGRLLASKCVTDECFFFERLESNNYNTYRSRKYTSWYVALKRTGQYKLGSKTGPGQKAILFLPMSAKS
Sequence of Concanavalin-A (Canavalia ensiformis) (P02866 whole entry, looked up): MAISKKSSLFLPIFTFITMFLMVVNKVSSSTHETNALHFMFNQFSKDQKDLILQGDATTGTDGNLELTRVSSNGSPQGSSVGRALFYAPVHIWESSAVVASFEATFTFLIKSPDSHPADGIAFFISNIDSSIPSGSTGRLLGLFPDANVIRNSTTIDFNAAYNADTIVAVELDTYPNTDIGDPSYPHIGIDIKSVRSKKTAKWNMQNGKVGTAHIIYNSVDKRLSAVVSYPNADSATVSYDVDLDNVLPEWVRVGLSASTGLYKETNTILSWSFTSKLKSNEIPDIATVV
Sequence of Follistatin (Homo sapiens) (P19883 whole entry, looked up): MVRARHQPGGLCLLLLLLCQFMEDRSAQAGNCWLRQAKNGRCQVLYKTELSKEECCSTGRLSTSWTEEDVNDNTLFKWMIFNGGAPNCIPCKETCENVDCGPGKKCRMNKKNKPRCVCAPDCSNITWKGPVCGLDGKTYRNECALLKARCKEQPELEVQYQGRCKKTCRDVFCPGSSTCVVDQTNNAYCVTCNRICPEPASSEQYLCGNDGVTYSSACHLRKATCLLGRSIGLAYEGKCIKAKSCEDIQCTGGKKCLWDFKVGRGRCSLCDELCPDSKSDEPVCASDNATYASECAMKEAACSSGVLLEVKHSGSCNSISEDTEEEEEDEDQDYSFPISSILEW

In the case of `O=C1[C@H]2[C@H]3[C@H](O)[C@H](O)CC(=NOCc4ccccc4)[C@H]3CC[C@H]2C(=O)N1c1cccc(Oc2ccccc2)c1`, the composite z-score was 0.442 in experiment [1]; 0.0793 in [3]; -0.161 in [4]; 0.144 in [5]; 1.14 in experiment [6]; 0.229 in [7]. Also, the composite z-score in experiment [8] was 1.05; in [9], -0.0086; in experiment [10], 0.707; in [11] it was 0.623; in experiment [12] it was 1.09; in experiment [13], 0.333. Further, the composite z-score came to 0.796 in [14]; 0.663 in [15]; 1.23 in [16]; 0.772 in experiment [18]; 0.623 in experiment [19]. In addition, the composite Z-score in [2] was -0.171 (inactive). The z-score was 0.12 in experiment [17] and 0.549 (inactive) in experiment [20].

On to `CC1(C)OCC(C(O)C2=CCCCC2=O)CO1` (stereo not given), for which the composite z-score in [1] was 0.157; in experiment [3], 0.119; in experiment [4], 0.148; in experiment [5], 0.548; in experiment [6], 0.395; in experiment [7] it was 0.697. Also, the composite z-score in experiment [8] turned out to be 0.826; in [9] it was 0.883; in [10], 1.01; in experiment [11], 0.485; in experiment [12], 0.279; in experiment [13], 0.0102. The composite z-score amounted to 0.945 in experiment [14]; 0.97 in experiment [15]; 0.938 in experiment [16]; 1.33 in experiment [18]; 0.731 in experiment [19]. The composite Z-score in experiment [2] was 0.0887 (inactive). The z-score in [17] is -0.867; in experiment [20] it was 0.114 (inactive).

For the molecule `CCCNC(=O)[C@@H]1c2ccccc2C(=O)N(Cc2ccccc2Cl)[C@H]1c1ccc(CO)cc1`, the composite z-score in [1] was 0.414; in experiment [3], -0.0794; in experiment [4] it was -0.0631; in [5], 0.585; in [6], 1.86; in experiment [7], 0.779. The composite z-score in [8] was 1.3; in experiment [9], 0.36; in [10], 1.13; in experiment [11], 2.58; in [12], 1.19; in experiment [13] it was 0.497. Also, the composite z-score in experiment [14] amounted to 0.691; in experiment [15], 1.36; in experiment [16], 1.3; in experiment [18], 1.1; in [19], 1.09. Also, the composite Z-score in experiment [2] is -0.231 (inactive). Moreover, the z-score in experiment [17] is 3.16; in [20], -1.54 (inactive).

Regarding `CCOC(=O)NN=C1C[C@@H](O)[C@@H](O)[C@@H]2[C@@H]3C(=O)N(C(C)(C)C)C(=O)[C@@H]3CC[C@@H]12`, the composite z-score was -0.422 in experiment [1]; -0.0328 in experiment [3]; -0.14 in [4]; -1.23 in experiment [5]; -0.443 in [6]; 0.171 in experiment [7]. For the same molecule, the composite z-score in [8] is -0.605; in experiment [9] it was -0.63; in [10] it was -0.651; in experiment [11], -0.889; in experiment [12], -0.461; in experiment [13], 0.291. Moreover, the composite z-score in experiment [14] was -0.417; in [15], -0.686; in experiment [16] it was 0.638; in experiment [18] it was -0.519; in [19] it was -1.19. Besides, in experiment [2], the composite Z-score is 0.136 (inactive). For the same molecule, the values for the z-score in experiment [17] and in [20] were 0.0179 and 0.413 (inactive), respectively.

On to `C=CCN1C(=O)[C@]2(O[C@H](CCn3cc(CCO)nn3)[C@@H]([Si](C)(C)c3ccc(OC)cc3)[C@@H]2C)c2cc(N3CCOC3=O)ccc21`, for which the composite z-score in experiment [1] is 0.617; in experiment [3], -0.161; in [4], -0.104; in [5], 0.368; in experiment [6] it was 1.88; in [7], 1.21. The composite z-score is 0.448 in experiment [8]; -0.34 in experiment [9]; 1.13 in [10]; 0.766 in [11]; 1.2 in experiment [12]; 0.469 in [13]. Moreover, the composite z-score is 0.338 in experiment [14]; -0.293 in experiment [15]; -0.0054 in [16]; 0.0269 in experiment [18]; 0.574 in [19]. Also, the composite Z-score in [2] was -0.217 (inactive). Besides, the z-score in [17] was 0.982; in experiment [20], -1.8 (inactive).
